Source: PubChem BioAssay AID1578 (Sanford-Burnham Center for Chemical Genomics, 2009)
The campaign covered roughly 290,000 compounds. About 3,000 (1%) were called active. This is one part of a sample in which actives are shown more often than they occur. Cut-off read from the data, not from the text of the source: active = inhibition mostly above about 36% (no sharp cut-off); inactive = mostly below about 34%.

test: inhibition of NOD1-driven NF-kB reporter – cell-based, luminescence, uHTS, primary screen (AID 1578); details: NOD1-driven NF-kB luciferase reporter cells, at 4 µM, hits give high values;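 note: HEK-293T reporter cells stimulated with the NOD1 agonist gamma-tri-DAP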

Compound | inhibition
Nc1nc(CCl)nc(N(c2ccccc2)c2ccccc2)n1 | 50.5% (active)
CCn1c(=O)c(C(=O)NCc2ccccc2)c(O)c2ccccc21 | -12.4% (inactive)
O=C1OCC/C1=C\c1ccc2c(c1)OCO2 | -0.1% (inactive)
N#CC(C(=O)c1ccccc1Cl)=C1SCCCS1 | -2.6% (inactive)
CCN(CC)S(=O)(=O)c1ccc(N=Cc2c(C)c(C#N)c(=O)n(C)c2O)cc1 | -9.8% (inactive)
COc1ccc(C(=O)N/C(N)=N/c2nc3ccccc3o2)cc1 | -46.2% (inactive)
O=C(CC1S/C(=N/N=C/c2cccnc2)NC1=O)Nc1ccccc1 (stereo not given) | -13.1% (inactive)
COCCCn1c(SCc2ccc(OC)cc2)nc2cc(OC)c(OC)cc2c1=N | -11.5% (inactive)
COc1ccccc1NS(=O)(=O)c1cc(NC(=O)c2ccc3ccccc3n2)ccc1Cl | -24.5% (inactive)
Cc1cccn2cc(-c3cc4ccccc4oc3=O)nc12 | -21.9% (inactive)
CC(Sc1n[nH]c(N)n1)C(=O)NC1CCCCC1C (stereo not given) | -7.3% (inactive)
Cc1nnc(NC(=O)CSc2ccc(-c3ccc(Cl)cc3)nn2)s1 | -24.7% (inactive)
O=C(CCl)N(C1CCCC1)C1CCS(=O)(=O)C1 (stereo not given) | 35.5% (inactive)
Cc1cccc(NC(=S)NCCC(C)C)c1 | 69.1% (active)
COc1ccc(-c2[nH]ncc2CN2CCC(C(=O)N3CCOCC3)CC2)c(F)c1 | -28.9% (inactive)
CCOC(=O)c1[nH]c(C)c(CN(CCc2ccc(OC)c(OC)c2)C(=O)CCCC(=O)O)c1C | -27.8% (inactive)
COc1cccc(CNC(=O)CCC2CCCN(C(=O)Cc3ccccc3F)C2)c1 (stereo not given) | -26.2% (inactive)
COc1ccc(N2CCN(C(=O)CSc3nc4[nH]ncc4c(=O)n3-c3ccc(Br)cc3)CC2)cc1 | 8.7% (inactive)
COc1ccc(CN(C)c2nc(-c3cccnc3)nc3ccccc23)cc1OC | 36.1% (inactive)
NS(=O)(=O)c1ccc(NC(=S)Nc2ccn(Cc3cccc4ccccc34)n2)cc1 | 56.6% (active)
O=C(/C=C/c1ccccc1)Nc1cc(NC(=O)/C=C/c2ccccc2)cc(C(=O)O)c1 | -29.4% (inactive)
Cc1ccc(C(=O)Nc2nnc(S(=O)(=O)N3CCCCCC3)s2)cc1 | -23.3% (inactive)
COCCn1c(=S)[nH]c2cc(C(=O)N3CCN(Cc4ccc5c(c4)OCO5)CC3)ccc2c1=O | -2.2% (inactive)
CC(C)(C)n1nc(-c2ccc(Cl)cc2)c2c(N)ncnc21 | 54.6% (inactive)
CN(C1CCCCC1)C(CNS(=O)(=O)c1ccc(Cl)cc1)c1ccccc1 (stereo not given) | -15.5% (inactive)
